20 molecules from PubChem BioAssay AID493185 (National Center for Advancing Translational Sciences (NCATS), 2011) can be followed below.

The structures appear in SMILES notation. The source made the active and inactive calls. A call without a number means that no potency is given here. Calls follow the shape of the dose curve; as a rule, active = well fitted activation curve with a large enough effect; inconclusive = small, poorly fitted or top-dose-only effect; inactive = no such curve, though single readings can be large or run the other way.
Potency is read from the fitted curve at half-maximal effect.

This assay is described as follows: Counterscreen for Identifying a Potential Treatment of Ataxia-Telangiectasia: Hit Validation. Particulars: cell-free AlphaLISA/AlphaScreen artifact counterscreen, PBS only, no cells; series mostly up to 76.9 µM. The source says: NIH Chemical Genomics Center [NCGC]
NIH Molecular Libraries Probe Centers Network [MLPCN]
Assay Submitter (PI): Wei Zheng and Yosef Shiloh
Ataxia-telangiectasia (A-T) is a devastating and progressive disease for which, there is no cure. Although A-T is a multisystem disease, it is stereotyped characterized by its neurological symptoms such as truncal ataxia, due to cerebellar cortical degeneration of the Purkinje and granule cells. Other symptoms of A-T are telangiectasias (dilated blood vessels), primary immunodeficiency, marked sensitivity to ionizing radiation (IR), chromosomal instability and predisposition to cancer.
The underlying genetic cause of A-T is null mutations in the ATM (A-T mutated) gene. ATM is a nuclear serine/threonine kinase that functions as a master regulator of the cellular responses to double strand breaks (DSBs) in the DNA. Upon activation by DSBs, ATM phosphorylates a plethora of downstream targets, including KAP-1 on […]. KAP-1 phosphorylation occurs shortly in response to DSBs and mediates global chromatin relaxation, which facilitates DSB repair. To screen for small molecules that will compensate for the loss of ATM in cells derived from A-T patients, we monitored KAP-1 phosphorylation as a readout for ATM-like activity using an AlphaLISA assay.
3. Library compounds, 23 nl, 76.7 - 0.61uM dilution series final concentration
4. Incubation, 60 min, 37C, 5% CO2, 95% humidity
6. Incubation, 30 min, 37C, 5% CO2, 95% humidity
7. Reagent, 1 ul, Premixed detection reagents and lysis buffer
8. Reagent, 1 ul, 0.6% Antifoam A
9. Incubation, 6 hr, 25C, 95% humidity
10. Readout, EnVision, EnVision plate reader. AlphaScreen 1536-well protocol
PBS was dispensed into medium-binding white solid-bottom tissue culture treated Kalypsys plates with a Multidrop dispenser. Detection reagent and lysis buffer was 3.75nM Rab-a-pKAP1 antibody bound to 75 ng/ul AlphaScreen SA donor bead, 3.75 nM Biot-M-a-KAP1 antibody bound to AlphaLISA protein A acceptor bead, 0.5x protease inhibitor cocktail and 0.25x PerkinElmer lysis buffer. EnVision protocol for 1536-well AlphaScreen read (30ms excitation, 100ms read), about 10 min/plate. This assay is similar to the primary screen but is without cells. It aims to identify artifacts of the assay platform and unspecific hits.
Background: Counterscreens check selectivity or assay interference.
Regarding `COC(=O)C1=C(c2ccc(OCc3ccccc3)cc2)C[C@@H]2CC[C@H]1N2C(=O)NCc1cccc(C(F)(F)F)c1`, the Potency result was “inactive”. Turning to `CCCCC(=O)N/N=C/c1c(O)n(CCC2=CCCCC2)c(=O)[nH]c1=O`, the Potency entry is “inactive”. Turning to `Cc1cc(O)c2c(c1)C(=O)C13C(=C2O)C(=O)[C@H]2[C@@H](O)[C@@H]1[C@H]1[C@H](O)[C@@H]3C(=O)C3=C(O)c4c(O)cc(C)cc4C(=O)C312` (stereo not given in full), the Potency is 7.33 µM (active).

As for `C/C=C/c1ccc2c(c1)OCO2`, the Potency result was “inactive”.

`Cc1nc2ccccc2c(=O)n1-c1ccc(F)cc1F`: the Potency result was “inactive”. As to `O=C(c1cccnc1)C1CCCN(Cc2nc(-c3cnccn3)no2)C1` (stereo not given), the Potency result was “inactive”.

For `CCCCn1c(O)c(C(=O)/C=C/c2c[nH]c3ccccc23)c(=O)[nH]c1=O`, the Potency entry is “inactive”. As for `CCN1C(=O)N(CC)C(=O)C2(Cc3ccccc3N3CCN(c4ccccc4)CC32)C1=O` (stereo not given), the Potency result was “inactive”. With `CCN(CC)S(=O)(=O)c1ccc(C(=O)NC2CN3CCC2CC3)cc1` (stereo not given), the Potency result was “inactive”. In the case of `CN1CCCC(C(O)(c2ccccc2)c2ccccc2)C1` (stereo not given), the Potency result is “inactive”.

Regarding `CC1(C)C[C@H]2C=C(C=O)[C@]3(C=O)C[C@]3(C)[C@H]2C1`, the Potency result was “inactive”.

Regarding `CC(C)c1ccc(-n2c(O)c(C=NC(CCS(C)=O)C(=O)O)c(=O)[nH]c2=S)cc1` (stereo not given), the Potency entry was “inactive”. With `CCN(CC)S(=O)(=O)c1cccc(N=Nc2c(O)n(CC)c(=S)n(CC)c2=O)c1`, the Potency entry is “inactive”. The same measure for `Cc1ccc(C)c(NP(=O)(Oc2ccccc2)Oc2ccccc2)c1`: “inactive”. In the case of `CC(=O)OC1CC[C@]2(C#N)[C@H]3CC[C@]4(C)[C@H](C5C=CC(=O)O5)CCC4(O)C3CCC2(O)C1` (stereo not given in full), the Potency entry is “inactive”. Take `O=C1Nc2ccccc2C1Cc1nc2ccccc2c(=O)n1-c1ccccc1` (stereo not given): the Potency entry is “inactive”. With `Cc1ccc(-n2c(O)c(C=NCC3CCCO3)c(=O)[nH]c2=O)c(C)c1` (stereo not given), the Potency result is “inactive”.

With `CCc1ccc(N2C(=O)NC(=O)/C(=C\C=C\c3ccco3)C2=O)cc1`, the Potency result is “inactive”. With `CN1CCN(c2ccc([N+](=O)[O-])c3no[n+]([O-])c23)CC1`, the Potency entry was “inactive”. In the case of `Cc1cccc(N2C(=O)NC(=O)/C(=C\C=C\c3ccco3)C2=O)c1`, the Potency entry is “inactive”.
